# An excerpt weighted towards active compounds, which were near 7.3% of everything screened.
# FLuc modulator: qHTS profiling assay for firefly luciferase inhibitor/activator using purifed enzyme and Km concentrations of substrates (counterscreen for miR-21 project); Luciferin 4-monooxygenase (Photinus pyralis), P08659; purified FLuc, Km substrates, luminescence inhibition; 360,000 tested, 6.9% active; Potency, µM (titrated, usually from 57.5 µM), inactives show top-dose activity change, negative = inhibition, usual class: inhibitors;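 also: plate controls were vehicle for no effect and reference inhibitor for full effect; nearly all actives have a fitted effect of over 55% in size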
# Target sequence (P08659 whole entry, looked up): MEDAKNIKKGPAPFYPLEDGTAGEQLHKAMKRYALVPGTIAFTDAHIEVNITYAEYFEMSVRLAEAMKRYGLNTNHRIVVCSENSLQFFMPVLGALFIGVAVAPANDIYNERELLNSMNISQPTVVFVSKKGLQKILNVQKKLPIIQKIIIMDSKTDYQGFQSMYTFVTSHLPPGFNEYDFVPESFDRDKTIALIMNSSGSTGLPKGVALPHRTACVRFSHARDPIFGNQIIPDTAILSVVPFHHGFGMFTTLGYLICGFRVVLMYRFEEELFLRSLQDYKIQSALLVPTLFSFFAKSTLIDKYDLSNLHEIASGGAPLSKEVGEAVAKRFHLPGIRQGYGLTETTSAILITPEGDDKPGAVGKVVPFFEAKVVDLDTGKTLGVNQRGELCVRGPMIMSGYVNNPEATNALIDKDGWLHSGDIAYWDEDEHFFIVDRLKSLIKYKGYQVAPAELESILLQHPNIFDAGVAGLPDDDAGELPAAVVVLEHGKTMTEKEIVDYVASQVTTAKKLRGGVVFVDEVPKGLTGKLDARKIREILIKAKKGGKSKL
#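 Biochemical qHTS of compounds, final roughly 60 µM downward over six points, against 10 nM purified firefly luciferase using Km concentrations of substrates (10 uM D-luciferin, 10 uM ATP) in Tris acetate pH 7.5 buffer; luminescence output.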
# uPA surface inh: qHTS for Inhibitors of Cell Surface uPA Generation | cell surface uPA generation assay, qHTS | Potency, µM (titrated, usually from 38.3 µM), for inactives: at the highest dose activity change, negative = inhibition, actives largely listed as inhibitors | 330,000 tested, 0.31% active; active = well fitted inhibition curve with a large enough effect; inconclusive = small, poorly fitted or top-dose-only effect; inactive = no such curve, though single readings can be large or run the other way; tested in mouse RAW 264.7 cells; also: % is scaled to controls: 0 for no effect and ±100 for the full control effect; nearly all actives have a fitted effect of over 55% in size
# ELG1 genotox: qHTS screen for small molecules that induce genotoxicity in human embryonic kidney (HEK293T) cells expressing luciferase-tagged ELG1; AID 504466, 2011; HEK293T ELG1-luciferase reporter, luminescence, 16 h; Potency, µM (top dose mostly 46 µM), for the others: top-dose activity change, positive = activation, hits mostly activators; 330,000 tested, 1.3% active; also: % of control where 0% means no effect; nearly all actives have a fitted effect of over 60% in size
#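 Reporter readout depends on ELG1 protein level, which increases with genetic stress. After 16 hr compound exposure at 37 °C, luciferase activity was quantified using ONE-Glo.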
# Rab9 prom act: qHTS Assay for Rab9 Promoter Activators; Huh7 Rab9 promoter-luciferase reporter, luminescence, 24 h; Potency, µM (highest dose often 9.22 µM), for inactives: top-dose activation, negative = inhibition, most hits filed as activators; 320,000 tested, 2.8% active; also: % of control where 0% means no effect; nearly all actives have a fitted effect of over 60% in size
#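 Huh7 reporter line, Rab9 promoter upstream of luciferase. Compound exposure 24 h at 37 °C in reduced-serum medium with 10% FBS. Read-out: luminescence.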
# SMN2 splice enh: qHTS Assay for Enhancers of SMN2 Splice Variant Expression | AID 1458, 2008 | Potency, µM (top dose mostly 46.1 µM), for inactives: top-dose activity change, positive = activation, actives largely listed as activators | 210,000 tested, 2.8% active | HEK293 SMN2-luciferase splicing reporter, luminescence, 30-36 h; also: % of control where 0% means no effect; nearly all actives have a fitted effect of over 55% in size
#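 qHTS luciferase splicing reporter: luminescence rises when SMN2 exon 7 is included in transfected HEK293 cells. Compound exposure lasted 30-36 h at 37C, with 4.5 mM final sodium butyrate as control, followed by a ONE-Glo read.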
# NPC1 prom act: qHTS Assay for NPC1 Promoter Activators; Potency, µM (top dose mostly 9.22 µM), inactives show top-dose activation, actives largely listed as activators; Huh7 NPC1 promoter luciferase reporter, 24 h; 320,000 tested, 2.4% active; also: % of control where 0% means no effect; nearly all actives have a fitted effect of over 60% in size
#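 Cells: Huh7 expressing luciferase under the NPC1 promoter, 1500/well. Seeded 2 h, compound added, incubated 24 h at 37 °C. Luciferase reagent, 10 min ambient, then luminescence.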
# * hit, by the source's call; u = inconclusive; x = no result given; [ ] = another dose, or the depositor's remark. Unless noted, calls follow the shape of the dose curve; as a rule, active = well fitted curve in the direction sought with a large enough effect; inconclusive = small, poorly fitted or top-dose-only effect, or another doubt; inactive = no such curve, though single readings can be large; an effect the other way counts as inactive or inconclusive. Potency is read from the fitted curve at half-maximal effect.
SMILES,FLuc modulator,uPA surface inh,ELG1 genotox,Rab9 prom act,SMN2 splice enh,NPC1 prom act
O=C(COC(=O)/C=C/c1ccccc1)NCCC1=CCCCC1,5%,4%,5%,0%,-7%,-2%
Nc1ccc(C#Cc2ccccc2)cc1,15µM*,-4%,u,30%,24%,22%
Oc1ccccc1N=Cc1c(O)ccc2ccccc12,13µM*,-12%,0%,2%,x,-3%
O=C(CSc1n[nH]c(-c2ccccc2)n1)N1CCN(c2ccccc2F)CC1,-18%,x,x,x,x,x
Cc1ccc(C)c(NC(=O)CSc2ncc3c(n2)-c2ccccc2N(Cc2ccccc2C)S3(=O)=O)c1,-2%,x,x,x,x,x
CC(=O)N1c2ccc(S(=O)(=O)N3CCC(C(=O)Nc4cccc(Cl)c4C)CC3)cc2CC1C (centres undefined),-1%,x,x,x,x,x
Cc1cccc(N(C)C(=O)CCS(=O)(=O)c2ccc3c(c2)oc(=O)n3C)c1,-1%,x,x,x,x,x
O=CCCCC=O,x,x,x,x,3%,x
CC(C)Oc1ccc(C(=O)Nc2nc3ccccc3[nH]2)cc1,0.12µM*,-3%,u,u,x,u
CC(C)c1ccc(-c2csc(NC(=O)c3cccs3)c2C(=O)O)cc1,17µM*,-19%,-12%,2%,x,20%
Cc1ccc(C(=O)CSc2ccccn2)cc1,6.7µM*,-5%,u,3.5µM*,u,u
CN(C(=O)CSc1ncnc2sc(-c3ccccc3)cc12)C1CCS(=O)(=O)C1 (centres undefined),17µM*,5%,-6%,9%,-47%,-1%
COc1cc(/C=N/NC(=S)Nc2cccc(S(=O)(=O)N(C)C)c2)cc(OC)c1O,15µM*,1%,-4%,0%,-8%,-3%
N#C/C(=C\c1ccc(Cl)cc1)c1n[nH]c(Cn2cncn2)n1,-9%,1%,4%,-5%,-9%,10%
Cc1cccc(OCCn2c(=O)n(C)c3ccccc32)c1,15µM*,u,6.5µM*,1.8µM*,13µM*,3.2µM*
Cc1c2cnn(CC(=O)NCc3ccc(F)cc3)c(=O)c2c(C)n1Cc1ccccc1Cl,2%,x,x,x,-1%,x
Cc1ccc(Cl)cc1NC(=O)Cn1c(=O)n(CCC(=O)N2CCc3ccccc3C2)c(=O)c2ccccc21,-6%,x,x,x,-1%,x
O=C(Nc1nc(-c2cccs2)cs1)C1=COCCO1,12µM*,-4%,u,u,13µM*,u
COc1ccccc1OCCCCn1c(-c2ccc(Cl)cc2)nc2ccccc2c1=O,1%,x,x,x,-19%,x
O=C(O/N=C1\CCCc2ccccc21)c1cccs1,1.3µM*,-1%,-3%,-5%,0%,0%
COc1ccc(-c2cc(C(F)(F)F)c(C#N)c(SCC(=O)Nc3cccc(C)c3)n2)cc1,3%,x,x,x,-8%,x
C=CCn1c(-c2cccs2)nc2nc3ccccc3nc21,19µM*,-1%,u,30%,2.8µM*,29%
Cc1ccc(N2C(=O)CSC23C(=O)N(CC(=O)NC2CCCCC2)c2ccccc23)cc1 (centres undefined),-3%,x,x,x,x,x
CC(c1ccccc1)N1CCN(C(=O)CCl)CC1 (centres undefined),0%,8.9µM*,-14%,9%,-30%,1%
Cc1ccc(-n2nc3cc(C)c(NC(=O)COc4ccccc4)cc3n2)cc1,7%,x,x,x,x,x
SMILES,FLuc modulator,uPA surface inh,ELG1 genotox,Rab9 prom act,SMN2 splice enh,NPC1 prom act
O=C(Nc1ccc(Oc2cccnc2)cc1)c1ccccc1F,12µM*,-3%,3%,2.8µM*,-1%,u
Cc1ccc(-c2csc(NC(=O)c3ccc(Br)cc3)c2C(=O)O)cc1,12µM*,-4%,2%,3.5µM*,x,2.5µM*
Nc1n[nH]c(-c2ccccc2)n1,1%,3%,1%,-3%,-5%,3%
COc1ccc(/C=C/c2cc(C(=O)O)c3ccccc3n2)cc1,0.067µM*,-12%,-15%,u,x,u
CCOc1ccccc1NC(c1nnc(-c2ccccc2)o1)c1ccc(F)cc1Cl (centres undefined),-7%,x,x,x,2%,x
COc1ccccc1NC(=O)CC(c1cc(OC)c(OC)c(OC)c1)N1Cc2ccccc2C1=O (centres undefined),3%,x,x,x,x,x
O=C(Cn1c(=O)n(Cc2ccc3c(c2)OCO3)c(=O)c2ccccc21)Nc1cccc(Cl)c1,5%,x,x,x,7%,x
O=C(c1ccccc1)n1nc(-c2ccco2)nc1NCc1ccccc1Cl,-9%,x,x,x,7%,x
CCN(CC)S(=O)(=O)c1ccc2c(c1)N(CC(=O)Nc1c(C)cc(C)cc1C)C(=O)CS2,-1%,x,x,x,14%,x
CC(=O)c1cccc(OCc2cc(C(=O)N(C)CCc3ccccn3)no2)c1,1%,2%,-3%,13%,x,4%
CCc1ccc(NC(=S)NCc2ccccc2)cc1,u,-1%,11%,u,11µM*,27%
CCOc1ccc(OCC(=O)Nc2nccs2)cc1,0.95µM*,-9%,0.92µM*,u,5µM*,0.5µM*
c1ccc(OCc2nc(-c3cccs3)no2)cc1,7.6µM*,7%,13µM*,3.2µM*,u,3.5µM*
CCOC(=O)c1cccc(NC(=O)c2ccccc2C)c1,-19%,1%,7%,u,9%,28%
COc1ccc(C(C(=O)NC(C)(C)C)N(C(=O)CCC(=O)Nc2cc(C)on2)c2cccc(F)c2)cc1 (centres undefined),0%,-1%,5%,-3%,x,-5%
Cc1ccc(SCCC(=O)N2CCC(C)CC2)cc1,13µM*,4%,u,3.5µM*,u,4.5µM*
O=C(N/N=C/c1cc2c(cc1Br)OCO2)c1cc2ccccc2o1,9.5µM*,2%,6%,22%,x,22%
